Here are results for 54 compounds from the antibiotic and cytotoxicity screens of Wong et al. (2023).

The campaign covered roughly 39,000 compounds. About 1,500 (3.8%) were called active. The sample holds actives, similar compounds and a random draw of the others, so the mix is not that of the screen.

This assay deals with HSkMC (human skeletal muscle cells). Briefly: cytotoxicity call (relative viability < 0.9). The following applies: 10 µM.
Turning to `C[C@H]1CN([C@@H](C)CO)S(=O)(=O)c2ccc(-c3ccc(C(=O)N(C)C)cc3)cc2O[C@@H]1CN(C)C(=O)C1CC1`, the cytotoxicity call is “inactive”.
`Cc1ccc(-c2cnc3c(c2)C(=O)N([C@@H](C)CO)C[C@@H](C)[C@H](CN(C)C(=O)Cc2ccncc2)O3)cc1`: the cytotoxicity call is “inactive”.
Regarding `C[C@H]1CN([C@@H](C)CO)C(=O)c2cccc(NC(=O)Nc3ccc(C(F)(F)F)cc3)c2O[C@@H]1CN(C)Cc1ccc(C(F)(F)F)cc1`, the cytotoxicity call was “inactive”.
With `C[C@H](CO)N1C[C@H](C)[C@@H](CN(C)Cc2ccncc2)OCCCC[C@H](C)Oc2ccc(NC(=O)Nc3ccc(C(F)(F)F)cc3)cc2C1=O` the entry was “inactive”; with `COC(=O)CCCCCCC(=O)Nc1ccc(NC(=O)CCCC[P+](c2ccccc2)(c2ccccc2)c2ccccc2)cc1`, “inactive”.
`C[C@@H]1CN([C@H](C)CO)C(=O)c2cc(NC(=O)CCC(F)(F)F)ccc2O[C@@H](C)CCCCO[C@H]1CN(C)Cc1ccc(Cl)c(Cl)c1`: the cytotoxicity call is “active”.
The same measure for `C[C@@H]1CCCCO[C@@H](CN(C)Cc2ccncc2)[C@H](C)CN([C@@H](C)CO)C(=O)c2cc(NS(C)(=O)=O)ccc2O1`: “inactive”; for `COc1ccc(NC(=O)N(C)C[C@H]2OCCCC[C@@H](C)Oc3ccc(NC(=O)Nc4ccc(C(F)(F)F)cc4)cc3C(=O)N([C@@H](C)CO)C[C@H]2C)cc1`: “inactive”.
The same measure for `c1cnc2c(SCc3nc4ccccc4s3)cccc2c1`: “active”.
With `C[C@H]1CN([C@@H](C)CO)C(=O)c2cc(Br)cnc2O[C@@H]1CN(C)S(C)(=O)=O`, the cytotoxicity call is “inactive”.
The same measure for `C[C@@H]1CN([C@H](C)CO)C(=O)c2cc(NS(C)(=O)=O)ccc2O[C@@H]1CN(C)C(=O)NC1CCCCC1`: “inactive”; for `C[C@@H]1CN([C@@H](C)CO)C(=O)c2cccc(NS(=O)(=O)c3cn(C)cn3)c2O[C@@H]1CN(C)S(=O)(=O)c1ccccc1`: “inactive”; for `Cc1ccc(S(=O)(=O)Nc2ccc3c(c2)CC(=O)N([C@@H](C)CO)C[C@H](C)[C@H](CN(C)Cc2ccc(C(F)(F)F)cc2)O3)cc1`: “active”.
With `Cc1ccccc1S(=O)(=O)N1C[C@H](O)COC[C@@H]2O[C@@H](CC(=O)NCc3ccccc3Cl)CC[C@H]21`, the cytotoxicity call is “inactive”.
With `C[C@H]1CN([C@@H](C)CO)C(=O)c2c(c3ccccc3n2C)-c2ccccc2CO[C@@H]1CN(C)C(=O)NC1CCCCC1` the entry was “inactive”.
`Cc1ccc(S(=O)(=O)Nc2ccc3c(c2)CC(=O)N([C@@H](C)CO)C[C@@H](C)[C@H](CN(C)Cc2ccc(C(F)(F)F)cc2)O3)cc1`: the cytotoxicity call was “inactive”.
With `C[C@@H]1CN([C@@H](C)CO)C(=O)c2cccc(NC(=O)Nc3ccc(F)cc3)c2O[C@@H]1CN(C)C(=O)Nc1ccc(C(F)(F)F)cc1` the entry was “inactive”.
The same measure for `C=CCC[C@H](Cc1ccc(F)cc1)C(=O)OC[C@H](Cc1c[nH]c2ccccc12)NC(=O)[C@@H](CC=C)CC(=O)N[C@@H](CO)Cc1ccccc1`: “active”; for `C[C@@H]1CN([C@@H](C)CO)C(=O)c2cccc(NC(=O)Nc3ccccc3)c2O[C@@H]1CN(C)Cc1ccc(C(F)(F)F)cc1`: “inactive”; for `COc1ccc(NC(=O)N(C)C[C@H]2Oc3ccc(NS(=O)(=O)c4c(C)noc4C)cc3CC(=O)N([C@H](C)CO)C[C@H]2C)cc1`: “inactive”.
On to `C[C@@H]1CN([C@H](C)CO)C(=O)c2cc(NC(=O)Cc3cn(C)c4ccccc34)ccc2O[C@@H]1CN(C)C(=O)Nc1cccc2ccccc12`, for which the cytotoxicity call was “active”.
The same measure for `C[C@H]1CN([C@@H](C)CO)C(=O)Cc2cc(NS(=O)(=O)c3ccc(F)cc3)ccc2O[C@H]1CN(C)Cc1ccc(-c2ccccc2)cc1`: “active”.
The same measure for `COCC#Cc1ccc2c(c1)O[C@H](CN(C)S(=O)(=O)c1ccc(F)cc1)[C@@H](C)CN([C@H](C)CO)S2(=O)=O`: “inactive”.
As for `CCOC(=O)c1c(CNCCN(CC)CC)n(-c2ccccc2)c2cc(Br)c(OC)cc12`, the cytotoxicity call was “inactive”.
The same measure for `O=C(N[C@H]1CCN(C(=O)c2cc(C(F)(F)F)cc(C(F)(F)F)c2)[C@H](Cc2ccc(Cl)cc2)C1)c1ccnc2ccccc12`: “active”.
With `COc1cc(O)c2c(=O)cc(C)oc2c1CC=C(C)C` the entry was “inactive”; with `COc1ccc(S(=O)(=O)Nc2ccc3c(c2)C(=O)N([C@@H](C)CO)C[C@H](C)[C@H](CN(C)Cc2ccc(C(F)(F)F)cc2)OCCCC[C@@H](C)O3)cc1`, “inactive”; with `C[C@@H]1CN([C@H](C)CO)C(=O)c2cccc(NC(=O)Nc3ccccc3)c2O[C@@H]1CN(C)Cc1ccc(C(F)(F)F)cc1`, “inactive”.
With `Cn1cnc(CCNC(=O)C[C@@H]2CC[C@@H]3[C@H](COC[C@@H](O)CN3C(=O)C3CC3)O2)c1` the entry was “inactive”; with `Cc1ccc(S(=O)(=O)N(C)C[C@@H]2Oc3ccc(NS(=O)(=O)c4c(C)noc4C)cc3CC(=O)N([C@H](C)CO)C[C@H]2C)cc1`, “inactive”; with `C[C@@H]1CN([C@H](C)CO)S(=O)(=O)c2ccc(-c3ccccc3F)cc2O[C@H]1CN(C)Cc1cncnc1`, “inactive”.
Turning to `Cc1noc(C)c1NC(=O)N(C)C[C@H]1OCCCC[C@@H](C)Oc2ccc(NS(=O)(=O)c3cccs3)cc2C(=O)N([C@H](C)CO)C[C@@H]1C`, the cytotoxicity call was “inactive”.
With `CC(C)NC(=O)N(C)C[C@@H]1Oc2ccc(NS(=O)(=O)c3cn(C)cn3)cc2CC(=O)N([C@H](C)CO)C[C@H]1C` the entry was “inactive”; with `Cc1cn(CCC#N)c2ccccc12`, “inactive”; with `C[C@H]1CN([C@@H](C)CO)C(=O)c2cccc(NC(=O)CCCCCC(=O)Nc3ccccc3N)c2O[C@H]1CN(C)Cc1ccc(-c2ccccc2)cc1`, “inactive”.
Take `COc1ccc(S(=O)(=O)Nc2ccc3c(c2)C(=O)N([C@@H](C)CO)C[C@@H](C)[C@H](CN(C)C(=O)NC(C)C)O3)cc1`: the cytotoxicity call was “inactive”.
On to `C[C@@H]1CN([C@H](C)CO)C(=O)Cc2cc(NS(=O)(=O)c3cccs3)ccc2O[C@H]1CN(C)S(=O)(=O)c1cn(C)cn1`, for which the cytotoxicity call is “inactive”.
With `C[C@@H]1CN([C@H](C)CO)C(=O)c2cc(NS(=O)(=O)c3ccc(F)cc3)ccc2O[C@H]1CN(C)Cc1ccc(Oc2ccccc2)cc1` the entry was “inactive”; with `C[C@@H]1CN([C@@H](C)CO)C(=O)c2cccc(NC(=O)Nc3ccc(C(F)(F)F)cc3)c2O[C@@H]1CN(C)Cc1ccccc1`, “inactive”.
The same measure for `O=C(C[C@@H]1CC=CC[C@H](NC(=O)OCC2c3ccccc3-c3ccccc32)C(=O)O[C@H](c2ccccc2)CNC1=O)N[C@H](CO)Cc1ccccc1`: “active”.
The same measure for `C[C@H](CO)N1C[C@H](C)[C@H](CN(C)C(=O)Nc2cccc3ccccc23)Oc2c(NC(=O)Nc3ccc(C(F)(F)F)cc3)cccc2C1=O`: “inactive”; for `C[C@H]1CN([C@@H](C)CO)C(=O)c2cc(NC(=O)Nc3ccc(C(F)(F)F)cc3)ccc2O[C@@H]1CN(C)S(=O)(=O)c1ccc(Cl)cc1`: “inactive”.
With `COc1ccc2c3c([nH]c2c1)[C@H](CO)N(C[C@]13CN(C1)S(=O)(=O)C)C(=O)C1CCOCC1`, the cytotoxicity call is “inactive”.
The same measure for `Cc1ccc(S(=O)(=O)Nc2ccc3c(c2)C(=O)N([C@H](C)CO)C[C@@H](C)[C@@H](CN(C)S(C)(=O)=O)OCCCC[C@H](C)O3)cc1`: “inactive”; for `C=CCN1C(=O)[C@]2(O[C@H](CCn3cc([C@H](O)c4ccccc4)nn3)[C@@H]([Si](C)(C)c3ccc(OC)cc3)[C@@H]2C)c2cc(N3C(=O)c4cccc5cccc3c45)ccc21`: “inactive”; for `Cc1ccc(S(=O)(=O)Nc2ccc3c(c2)C(=O)N([C@H](C)CO)C[C@H](C)[C@@H](CN(C)C(=O)NC(C)C)O3)cc1`: “inactive”.
Take `Cc1cc(NC(=O)CCCC(=O)O)n(C)n1`: the cytotoxicity call was “inactive”.
For `Cc1noc(C)c1NC(=O)Nc1ccc2c(c1)C(=O)N([C@@H](C)CO)C[C@H](C)[C@H](CN(C)Cc1ccc3c(c1)OCO3)OCCCC[C@H](C)O2`, the cytotoxicity call is “inactive”.
As for `C[C@@H]1CCCCO[C@@H](CN(C)C(=O)Nc2ccccc2)[C@H](C)CN([C@@H](C)CO)C(=O)c2cc(NC(=O)Nc3cccc4ccccc34)ccc2O1`, the cytotoxicity call was “inactive”.
Consider `FC(F)(F)c1cc(NC(=S)Nc2ccc(Br)cc2-c2nn[nH]n2)cc(C(F)(F)F)c1`, for which the cytotoxicity call was “active”.
For `Cc1noc(C)c1S(=O)(=O)N(C)C[C@H]1Oc2ccc(NS(C)(=O)=O)cc2CC(=O)N([C@H](C)CO)C[C@@H]1C`, the cytotoxicity call is “inactive”.
With `C[C@H](CO)N1C[C@H](C)[C@H](CN(C)Cc2ccc(O)cc2)OCc2ccccc2-c2c(n(C)c3ccccc23)C1=O` the entry was “inactive”; with `O=C(C[C@@H]1CC[C@@H]2[C@H](COC[C@@H](O)CN2S(=O)(=O)c2ccccc2)O1)NCc1ccc2c(c1)OCO2`, “inactive”; with `Cc1cc([N+](=O)[O-])nn1CC(=O)N1CCOCC1`, “inactive”.
